Measured values taken from PubChem BioAssay AID624255 (Broad Institute, 2012).
“And” between values parts separate entries of the source, which are not always exact repeats. Equal entries are not always repeated. Out of some 77,000 compounds screened, about 4,600 (6%) were called active. Not shown: some 1% with an inconclusive outcome.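 The calls were made as follows: active = mean inhibition above about 93%, with at least 55% of replicates each passing it (limit read from the data, passing the limit was not always enough); inconclusive = only one of those two conditions holds; inactive = neither condition holds.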 For the sample, actives were picked, then their nearest neighbours and some compounds at random.

assay: growth inhibition of T. cruzi in host fibroblasts – cell-based, beta-gal Tulahuen parasites, NIH3T3 host, luminescence, primary screen (AID 624255); conditions: T. cruzi beta-gal in NIH3T3, GalScreen luminescence, 90 h; at 8.34 µM; hits give high values

SMILES	inhibition
CN(C)C(=O)c1ccc(-c2ccc3c(c2)[C@H]2[C@H](CCN2C(=O)c2ccc4c(c2)OCO4)[C@H](CO)N3)cc1	99.5% (active)
O=C(C[C@H]1CC[C@H]2[C@@H](COC[C@@H](O)CN2Cc2cccc(C(F)(F)F)c2)O1)NCc1ccncc1	73.9% (inactive)
C[C@H](CO)N1C[C@H](C)[C@H](CN(C)S(=O)(=O)c2ccc(F)cc2)Oc2ncc(-c3ccc(F)cc3)cc2C1=O	22.6% (inactive)
C[C@H]1CN([C@@H](C)CO)S(=O)(=O)c2ccc(C#CCN(C)C)cc2O[C@H]1CN(C)C(=O)CN(C)C	-25.5% (inactive)
C[C@@H]1CCCCO[C@@H](CN(C)S(C)(=O)=O)[C@H](C)CN([C@@H](C)CO)C(=O)c2cc(NS(=O)(=O)c3cccs3)ccc2O1	-8.12% (inactive)
C[C@@H]1CN([C@@H](C)CO)C(=O)c2cc(C#CCN(C)C)cnc2O[C@H]1CN(C)S(=O)(=O)c1cn(C)cn1	-8.13% (inactive)
N#C[C@H]1[C@@H](c2ccc(C3=CCCCC3)cc2)[C@@H](CO)N1C(=O)NC1CCCCC1	101% (active)
COCCNC[C@@H]1[C@H](c2ccccc2)[C@H](CO)N1c1nc(C)c(C)s1	100% (active)
COc1cccc(-c2ccc([C@H]3[C@H](CO)N4CCCCN(S(=O)(=O)c5cccs5)C[C@@H]34)cc2)c1	91.7% (inactive)
CCCC#Cc1cnc2c(c1)C(=O)N([C@H](C)CO)C[C@H](C)[C@H](CN(C)C(=O)Cc1ccncc1)O2	-5.16% (inactive)
C/C=C/c1ccc([C@H]2[C@@H](CNC(C)C)N(c3nc(CC)cs3)[C@H]2CO)cc1	100% (active)
N#C[C@@H]1[C@@H](c2ccc(C3=CCCCC3)cc2)[C@@H](CO)N1C(=O)c1cccc(F)c1	5.72% (inactive)
CCCC#Cc1cnc2c(c1)C(=O)N([C@H](C)CO)C[C@H](C)[C@@H](CN(C)Cc1ccccc1)O2	18.3% (inactive)
C[C@@H](O)C#Cc1ccc([C@@H]2[C@H]3CN(S(=O)(=O)c4ccccc4)CCCCN3[C@H]2CO)cc1	26.7% (inactive)
O=C(CCN1CCCCC1)NCC[C@H]1CC[C@@H](NC(=O)C2CCOCC2)[C@H](CO)O1	26.2% (inactive)
C[C@H]1CN([C@@H](C)CO)S(=O)(=O)c2ccc(C#CCN(C)C)cc2O[C@@H]1CN(C)Cc1ccc(F)cc1	115% (active)
Cn1cnc(S(=O)(=O)N2CCCCN3[C@@H](CO)[C@@H](c4ccc(C#CC5CCCC5)cc4)[C@@H]3C2)c1	54.8% (inactive)
O=C(Nc1ccccc1F)N1C[C@@H]2[C@H](c3ccccc31)[C@@H](CO)N2C(=O)Nc1ccccc1	8.53% (inactive)
C[C@@H]1CN([C@H](C)CO)C(=O)c2cc(C#CC3CCCC3)cnc2O[C@H]1CN(C)C(=O)C1CC1	32.3% (inactive)

SMILES	inhibition
CC(=O)N1[C@H](CO)[C@@H](c2ccc(-c3ccc(F)cc3)cc2)[C@H]1CNC(=O)C1CC1	-36% (inactive)
COCC(=O)Nc1ccc2c(c1)C(=O)N(C)[C@@H]1CC[C@H](CC(=O)NCC3CCCCC3)O[C@H]1CO2	-49.4% (inactive)
O=C(C[C@H]1CC[C@@H]2[C@H](COC[C@@H](O)CN2C(=O)Nc2cccc(F)c2)O1)NCc1ccccc1F	-36.9% (inactive)
CCCNC(=O)C[C@H]1CC[C@@H]2[C@H](COC[C@H](O)CN2S(=O)(=O)c2ccccc2F)O1	11.7% (inactive)
O=C(c1cccnc1)N1CC[C@H]2[C@H](CO)Nc3ccc(-c4ccc(F)cc4)cc3[C@H]21	74.7% (inactive)
COc1ccc(S(=O)(=O)Nc2ccc3c(c2)C(=O)N([C@@H](C)CO)C[C@H](C)[C@H](CN(C)Cc2ccc(C(=O)O)cc2)O3)cc1	-6.07% (inactive)
C[C@H]1CN([C@@H](C)CO)C(=O)c2cc(NS(=O)(=O)c3cn(C)cn3)ccc2O[C@H]1CN(C)CC1CCCCC1	3.71% (inactive)
COc1cccc(S(=O)(=O)N2CCCCN3[C@H](C2)[C@H](c2ccc(C#CC(C)C)cc2)[C@@H]3CO)c1	118% (active)
C[C@H](O)C#Cc1ccc2c(c1)O[C@H](CN(C)C(=O)C1CC1)[C@@H](C)CN([C@H](C)CO)S2(=O)=O	13.9% (inactive)
OC[C@@H]1[C@H](c2ccc(C#CC3CC3)cc2)[C@@H]2CN(CCC(F)(F)F)CCCCN12	99.5% (active)
CCC(=O)Nc1ccc2c(c1)C(=O)N(C)[C@@H]1CC[C@@H](CC(=O)NCCc3ccccc3)O[C@H]1CO2	49.1% (inactive)
C/C=C/c1cnc2c(c1)C(=O)N([C@@H](C)CO)C[C@@H](C)[C@H](CN(C)Cc1ccccc1)O2	-55.6% (inactive)
C[C@H](CO)N1C[C@H](C)[C@@H](CN(C)S(=O)(=O)c2cccc(F)c2)Oc2ncc(-c3cccc(F)c3)cc2C1=O	49.3% (inactive)
C[C@@H]1CN([C@@H](C)CO)C(=O)c2cc(NC(=O)Nc3ccc4c(c3)OCO4)ccc2O[C@@H](C)CCCCO[C@@H]1CN(C)C(=O)Nc1ccc2c(c1)OCO2	-7.76% (inactive)
C[C@@H]1CN([C@@H](C)CO)S(=O)(=O)c2ccc(C#Cc3ccc(F)cc3)cc2O[C@@H]1CN(C)CC1CC1	11.3% (inactive)
CN1c2ccc(-c3ccccc3F)cc2[C@H]2[C@H](CCN2C(=O)Cc2ccccn2)[C@H]1CO	81% (inactive)
COc1ccc(S(=O)(=O)Nc2ccc3c(c2)C(=O)N([C@H](C)CO)C[C@H](C)[C@@H](CN(C)C)OCCCC[C@H](C)O3)cc1	17.4% (inactive) and 81.8% (inactive)
O=S(=O)(NCC[C@H]1CC[C@@H](NS(=O)(=O)c2cccc(Cl)c2)[C@@H](CO)O1)c1cccc(F)c1	11.3% (inactive)
Cc1ccccc1S(=O)(=O)N1[C@H](C#N)[C@H](c2ccccc2)[C@H]1CO	-43.9% (inactive)

SMILES	inhibition
COc1cccc(-c2ccc3c(c2)[C@@H]2[C@@H](CCN2C(=O)CN2CCOCC2)[C@H](CO)N3)c1	88.3% (inactive)
O=C(C1CCC1)N1CCCCN2[C@H](CO)[C@H](c3ccc(-c4cccc(F)c4)cc3)[C@H]2C1	94.1% (inactive)
O=C(NC1CCCC1)[C@H]1[C@H](CO)[C@H]2Cn3c(cccc3=O)[C@H]2N1C(=O)NC1CCCC1	-32.8% (inactive)
C[C@@H]1CN([C@H](C)CO)C(=O)c2cc(/C=C/c3ccccc3)cnc2O[C@@H]1CN(C)Cc1ccncc1	96.3% (active)
COc1cccc(C#Cc2cnc3c(c2)C(=O)N([C@@H](C)CO)C[C@H](C)[C@@H](CN(C)C(=O)C2CCC2)O3)c1	84.3% (inactive)
C[C@H](CO)N1C[C@H](C)[C@H](CN(C)Cc2ccncc2)Oc2cc(-c3ccncc3)ccc2S1(=O)=O	111% (active)
COc1ccc(NC(=O)N(C)C[C@H]2Oc3c(NC(=O)NC(C)C)cccc3C(=O)N([C@@H](C)CO)C[C@H]2C)cc1	39.4% (inactive)
O=C(C[C@@H]1CC[C@H]2[C@@H](COC[C@@H](O)CN2C(=O)c2ccc3c(c2)OCO3)O1)NC1CCCC1	27% (inactive)
O=C(Nc1cc(F)ccc1F)N1CCCCN2[C@H](C1)[C@H](c1ccc(-c3cccnc3)cc1)[C@@H]2CO	89.5% (inactive)
C[C@@H]1CCCCO[C@H](CN(C)CC2CC2)[C@@H](C)CN([C@H](C)CO)C(=O)c2cc(NC(=O)Nc3ccc(F)cc3)ccc2O1	18.3% (inactive)
CCCN1[C@H](C(=O)NC2Cc3ccccc3C2)[C@@H](CO)[C@@H]2Cn3c(cccc3=O)[C@@H]21	-19.6% (inactive)
Cc1cccc(-c2ccc([C@@H]3[C@@H](CO)N4CCCCN(S(=O)(=O)c5cccs5)C[C@H]34)cc2)c1	118% (active)
COc1cccc(S(=O)(=O)Nc2ccc3c(c2)[C@H]2C[C@H](CC(=O)N4CCCCC4)O[C@@H](CO)[C@H]2O3)c1	32.8% (inactive)
COc1cccc(S(=O)(=O)N2C[C@@H](O)COC[C@H]3O[C@@H](CC(=O)N4CCOCC4)CC[C@@H]32)c1	22.5% (inactive)
COc1cccc(NC(=O)C[C@H]2CC[C@@H]3[C@H](COc4ccc(NC(C)=O)cc4C(=O)N3C)O2)c1	-37.9% (inactive)
Cc1ccc(S(=O)(=O)N[C@H]2CC[C@@H](CC(=O)NCc3ccc(Cl)c(Cl)c3)O[C@H]2CO)cc1	64.8% (inactive)
Cc1noc(C)c1S(=O)(=O)N(C)C[C@@H]1Oc2ccc(NC(=O)Cn3cnnn3)cc2CC(=O)N([C@@H](C)CO)C[C@@H]1C	-16.4% (inactive)
C[C@H](CO)N1C[C@H](C)[C@H](CN(C)C(=O)Nc2ccc(F)cc2)Oc2ncc(-c3cc4ccccc4o3)cc2C1=O	119% (active)
